Measured values as given in ChEMBL document CHEMBL1157539, “Thousands of chemical starting points for antimalarial lead identification” (Nature, 2010).

Tests used:
Type in all cases: functional
[1] = system: Plasmodium falciparum; assay: GSK_TCMDC: Inhibition of Plasmodium falciparum 3D7 in whole red blood cells, using parasite LDH activity as an index of growth. Test compounds present at 2uM
[2] = system: Plasmodium falciparum; assay: GSK_TCMDC: Inhibition of Plasmodium falciparum Dd2 in whole red blood cells, using parasite LDH activity as an index of growth. Test compounds present at 2uM
[3] = system: HepG2; assay: GSK_TCMDC: Percent inhibition of human HepG2 cell line. Test compounds present at 10uM.

Row | Compound | Inhibition [1] | Inhibition [2] | Inhibition [3]
1 | Cc1ccc(C(=O)Nc2cccc(CN3CCCN(Cc4ccc(O)cc4)CC3)c2)s1.O=C(O)C(F)(F)F | 90% | 23% | 17%
2 | COc1cc(CNCCCNc2cc(=O)c3ccccc3[nH]2)c2c(c1)C(C)CN2C(=O)OC(C)(C)C (centres undefined) | 96% | 87% | 0%
3 | Cc1cc(NC(=O)Nc2ccc(C#N)cc2)c2ccccc2n1 | 100% | 49% | 88%
4 | O=C(CN1CCN(C(=O)c2ccco2)CC1)Nc1ccccc1Br | 97% | 96% | 15%
5 | CN(C)Cc1c(O)ccc2[nH]c(-c3cccc(F)c3)nc12 | 99% | 71% | 9%
6 | CCOC(=O)N[C@@H]1CN[C@@H](C#Cc2cc3c(Nc4ccc(OCc5cccc(F)c5)c(Cl)c4)ncnc3s2)C1 | 86% | 13% | 8%
7 | Cc1cc(C(=O)CN2C(=O)NC3(CCOc4ccccc43)C2=O)c(C)n1Cc1ccco1 (centres undefined) | 93% | 42% | 13%
8 | Cc1ccc(C)c2sc(N(CCCn3ccnc3)C(=O)c3ccco3)nc12.Cl | 96% | 63% | 28%
9 | Cc1ccc(Nc2nc(-c3ccccn3)cs2)nc1 | 94% | 97% | 60%
10 | Cc1noc(C)c1-c1cccc(CNCc2ccc(-c3cccc(-c4nc5cc(C(F)(F)F)ccc5[nH]4)c3)cc2)c1.O=C(O)C(F)(F)F | 100% | 97% | 37%
11 | O=C(C=Cc1ccc(Cl)c(Cl)c1)NCCCCCN1CCC(CCCNC(=O)c2ccc3c(c2)OCO3)CC1 | 98% | 64% | 38%
12 | CCNc1cc(C)nc(Nc2ccc(NC(=O)c3ccc(OC)c(OC)c3)cc2)n1 | 100% | 65% | 19%
13 | Cc1cc(=O)c(-c2ccc(OCCSc3ccc(C(F)(F)F)cn3)cc2)c(C)[nH]1 | 97% | 96% | 2%
14 | Cc1cccc2nc(-c3cccc(-c4cccc(NC(=O)Nc5ccsc5)c4)c3)[nH]c12 | 100% | 41% | 15%
15 | CCn1cnc2c(N3CCCCS3(=O)=O)cc(C(=O)N[C@@H](Cc3ccccc3)[C@H](O)CNC3CCOCC3)cc21 | 99% | 87% | 7%
16 | Nc1ncc(-c2ccsc2)c2ccc(-c3cnc[nH]3)cc12 | 100% | 70% | 31%
17 | CCCCCN1CCCC1CNS(=O)(=O)c1cccc(C(=O)Nc2cccc(C#N)c2)c1.O=C(O)C(F)(F)F (centres undefined) | 90% | 7% | 19%
18 | N#C/N=C(\NCCCCCCCCN/C(=N\C#N)NCCSCc1csc(N=C(N)N)n1)NCCCSc1csc(N=C(N)N)n1 | 91% | 24% | 0%
19 | COCC(=O)Nc1nc2ccccc2[nH]1 | 98% | 1% | 0%
20 | COc1ccc(Nc2ncc3c(-c4cccc(NC(=O)c5ccc(N)cc5)c4)c[nH]c3n2)cc1OC | 84% | 31% | 83%
21 | CCOc1cc(C(=O)NCc2ccc(Cl)c(Cl)c2)ccc1-c1nc2cc(Cl)ccc2[nH]1 | 97% | 4% | 10%
22 | CC1CN(c2cc(=O)n(Cc3cccc(NC(=O)Nc4ccc(-c5ccccc5)cc4)c3)cn2)CC(C)N1.O=C(O)C(F)(F)F (centres undefined) | 100% | 63% | 2%
23 | Cc1cccc(NC(c2cccs2)c2c(NC(=O)c3ccccc3)sc(C)c2C)n1 (centres undefined) | 88% | 80% | 0%
24 | CCn1c(-c2nc(-c3ccc4c(c3)OCO4)cnc2N)nc2cnccc21 | 100% | 98% | 94%
25 | CCNc1cc(C(=O)N[C@@H](Cc2ccccc2)[C@H](O)CNCCc2ccccc2)cc(N2CCCCS2(=O)=O)c1.Cl | 98% | 91% | 14%
26 | O=C(Nc1ccc(C(F)(F)F)cc1)Nc1ccccc1N1CCNCC1.O=C(O)C(F)(F)F | 94% | 69% | 39%
27 | COc1cc(F)c2nccc([C@@H](O)CN3CCC(NCc4nc5cccc(F)c5[nH]4)CC3)c2c1.O=C(O)C(=O)O | 99% | 5% | 11%
28 | COc1cccc(-n2ncc3c(N/N=C/c4ccc(CN(C)CCN(C)C)cc4)ncnc32)c1 | 100% | 91% | 29%
